Sampled rows, rich in hits. Any-hit rate of the full collection: about 2.2%.
aSyn rescue = qHTS of alpha-syn Inhibitors; Potency, µM (doses to about 46.1 µM), for inactives: at the highest dose growth rescue (activation), actives largely listed as activators; AID 652106, 2013; Yeast expressing alpha-synuclein, growth rescue, BacTiter-Glo, 24 h; 0.14% of 370,000 active; note: % of control where 0% means no effect; nearly all actives have a fitted effect of over 65% in size
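Rescue of yeast growth: cells expressing toxic alpha-synuclein, induced in galactose at OD600 0.02, incubated with compound 24 h at 30 C. ATP luminescence quantified growth; inhibitors of toxicity appear as activators.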
TDP-43 yeast inh = qHTS of TDP-43 Inhibitors; 1.8% of 410,000 active; Potency, µM (doses to about 46.1 µM), for inactives: at the highest dose growth rescue (activation), most hits filed as activators; TDP-43 expressing yeast growth rescue, BacTiter-Glo, 24 h; note: % of control where 0% means no effect; nearly all actives have a fitted effect of over 50% in size
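In this qHTS, compounds that restore growth of yeast expressing TDP-43 appear as activators. Cells (OD600=0.02, galactose medium, raffinose-pregrown) are incubated with compound 24 hr at 30 deg C and growth is quantified by BacTiter-Glo.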
Mito fusion act = qHTS Assay for Small Molecule Inhibitors of Mitochondrial Division or Activators of Mitochondrial Fusion; Potency, µM (top dose mostly 46.1 µM), for the others: top-dose growth rescue (activation), hits mostly activators; AID 485298, 2010; 0.23% of 320,000 active; S. cerevisiae fusion-defective mutant growth rescue, CellTiterGlo 48 h; note: % of control where 0% means no effect; nearly all actives have a fitted effect of over 45% in size
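S. cerevisiae fusion-defective temperature-sensitive mutants (e.g. fzo1-1, mgm1-5) grown 48 h at 37C in YPEG (ethanol/glycerol non-fermentable) medium with 23 nl compound per well; growth rescue read as CellTiterGlo luminescence.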
FUS suppressor = qHTS for Suppressors of FUS Proteinopathy: Primary screen using FUS-linked yeast assay; S. cerevisiae FUS-expressing, growth rescue, OD600, 24 h; Potency, µM (top dose mostly 76.6 µM), hits mostly activators; 0.24% of 390,000 active;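 note: plate controls were DMSO vehicle for no effect and reference control for full effect; nearly all actives have a fitted effect of over 55% in size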
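Yeast expressing FUS under galactose induction, OD 0.005 in 2% galactose medium; compounds in a dilution series, 24 h at 30C. Growth rescue by absorbance at 600 nm; CP55940 positive control, DMSO negative.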
Abeta rescue = qHTS for compounds that reverse cellular toxicity of Amyloid beta (A-beta) peptide in yeast: Primary Screen; 0.063% of 410,000 active; yeast expressing A-beta42, growth rescue, OD600, 48 h; response scale: 0% DMSO, 100% iron-clioquinol control; Potency, µM (series often up to 46.1 µM), hits mostly activators; note: nearly all actives have a fitted effect of over 55% in size
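Growth rescue measured by 600 nm absorbance after 48 h yeast culture at 30 C with compound. Values normalized between DMSO and an equimolar ferric chloride plus clioquinol control.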
ERG-DNA inh = qHTS for Small Molecule Inhibitors of the ERG Ets/DNA interaction; Transcriptional regulator ERG (Homo sapiens), P11308; fluorescence polarization, His-ERG Ets domain / labelled DNA; Potency, µM (series often up to 76.9 µM), for the others: at the top dose FP activity, negative = inhibition, usual class: inhibitors; 0.028% of 370,000 active; AID 624246, 2012; active = well fitted inhibition curve with a large enough effect in the polarisation, with a control signal flat; inconclusive = small, poorly fitted or top-dose-only effect, or effect the other way, or a change in a side signal; inactive = no such curve, though single readings can be large or run the other way; the % refers to the polarisation;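 note: polarization taken with two DNA probes labelled with fluorescein and Texas red; % of control where 0% means no effect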
Target sequence (P11308 whole entry, looked up, the tested form may be a part): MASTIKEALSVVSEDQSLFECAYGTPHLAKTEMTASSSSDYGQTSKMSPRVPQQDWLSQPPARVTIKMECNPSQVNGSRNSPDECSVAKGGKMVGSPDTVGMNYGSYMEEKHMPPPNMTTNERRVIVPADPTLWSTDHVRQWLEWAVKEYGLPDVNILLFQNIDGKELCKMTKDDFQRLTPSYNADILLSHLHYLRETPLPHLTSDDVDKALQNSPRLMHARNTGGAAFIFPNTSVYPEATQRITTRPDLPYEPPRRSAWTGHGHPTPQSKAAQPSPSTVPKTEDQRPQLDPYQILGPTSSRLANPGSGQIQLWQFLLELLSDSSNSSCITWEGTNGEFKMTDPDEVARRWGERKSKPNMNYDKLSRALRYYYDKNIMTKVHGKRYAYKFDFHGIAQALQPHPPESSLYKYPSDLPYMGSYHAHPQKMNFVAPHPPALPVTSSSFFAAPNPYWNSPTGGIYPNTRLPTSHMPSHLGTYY
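His-tagged ERG Ets domain (1 uM in the protein solution; 300mM KCl, 50mM Tris-HCl, 1mM EDTA, 1mM DTT, pH 7.5) received compound, then a probe mix of 5 nM fluorescein-DNA and 100nM Texas-615-DNA. Fluorescence polarization was read for both dyes.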
An asterisk follows results filed as active; i = inactive; ? = inconclusive; . = not tested or not shown; [ ] = remark or other dose. Unless noted, calls come from the whole dose curve; as a rule, active = well fitted curve in the direction sought with a large enough effect; inconclusive = small, poorly fitted or top-dose-only effect, or another doubt; inactive = no such curve, though single readings can be large; an effect the other way counts as inactive or inconclusive. Potency is the fitted concentration of half-maximal effect.

SMILES	aSyn rescue	TDP-43 yeast inh	Mito fusion act	FUS suppressor	Abeta rescue	ERG-DNA inh
COc1ccc(-c2nnn3c2nc(NCc2ccc(C)cc2)c2ccccc23)cc1	.	9%	.	i	i	-1%
Clc1cccc(Nc2nc(-c3ccncc3)cs2)c1	3%	13µM*	1%	i	i	4%
CCc1n[nH]c(=S)n1/N=C/c1ccc2c(c1)OCO2	0%	5%	-12%	i	i	0%
COc1ccc(/C=N/Nc2cc(C)nc(-n3nc(C)cc3C)n2)cc1	?	20µM*	-2%	i	i	-9%
COc1cc(OC)cc(C(=O)NC(=S)NNC(=O)c2cnccn2)c1	3.5µM*	?	25%	i	i	9%
CN(C)S(=O)(=O)c1ccc(NC(=O)CSc2nc3ccccc3n2-c2ccccc2)cc1	-1%	-33%	13%	6.3µM*	i	4%
Cc1ccc(NS(=O)(=O)c2c(C)ccc3nsnc23)c([N+](=O)[O-])c1	0%	22µM*	-1%	i	i	3%
N#C/C(=C\c1ccc(-c2cc(Cl)ccc2Cl)o1)C(=O)Nc1cccc2ncccc12	2%	.	-57%	.	.	.
Cc1ccc(-c2nc3sc(CCNC(=O)c4ccc(Br)o4)c(C)n3n2)cc1	.	18µM*	.	?	i	-6%
COc1ccc(C(=O)Nc2cccc(-c3cn4ccsc4n3)c2)cc1OC	.	20%	.	i	i	-4%
O=C(O)C1CCN(c2c([N+](=O)[O-])cc(C(F)(F)F)cc2[N+](=O)[O-])CC1	3%	20µM*	0%	i	i	1%
CCOC(=O)c1ccccc1OC(=O)CS(=O)c1ccccc1[N+](=O)[O-] (centres undefined)	3%	-16%[9.22 µM]	3%	i	i	-5%
O=C(NCCSc1ccc(Cl)cc1)c1ccco1	-3%	7.1µM*	0%	i	i	-13%
O=C(CN1C(=O)C2(SCC(=O)N2c2cccc(F)c2)c2ccccc21)NCCc1ccccc1 (centres undefined)	-7%	10%	.	i	i	11%
Cc1noc(C)c1COC(=O)Cc1ccc(Cl)c(Cl)c1	25%	10µM*	-3%	i	i	-2%
FC(F)(F)c1ccc(Cn2ccc3ccc(-c4ccc5ccn(Cc6ccccc6)c5c4)cc32)cc1	.	.	.	i	.	.
CCC(C(=O)NCc1ccccc1)n1ncn2c(cc3occc32)c1=O (centres undefined)	.	16%	.	i	i	-1%
COc1cc2c(NC3CCN(C)CC3)nc(N3CCCN(C)CC3)nc2cc1OCC1CCCCN1 (centres undefined)	9%	.	.	.	.	.
Cc1oc2c(c1C(=O)O)C(=O)c1ccccc1C2=O	9%	-45%	-2%	i	i	-4%
COc1ccc(C(=O)NC(=S)NNC(=O)[C@H]2C[C@@H]2c2ccccc2)cc1OC	18µM*	28%	-15%	i	?	18%
CC(C)CC1C(=O)N(Cc2cn(CCC3OCCCO3)nn2)CCS(=O)(=O)N1Cc1ccc(-c2ccccc2)cc1 (centres undefined)	-3%	-15%	.	?	i	.
CCOc1cc(-c2nc(C)c(C(C)=O)n2O)ccc1OCC(=O)Nc1ccc(F)cc1	-4%	14µM*	0%	i	i	18%
COc1ccccc1-c1cc2nc(NCCOc3ccccc3)ccn2n1	14%	25µM*	.	i	i	.
O=c1c2ccccc2nc(/C=C/c2cccc(Br)c2)n1CCCO	0%	14%	11µM*	i	i	14%
O=[N+]([O-])c1ccc(O)c2ncccc12	-70%	-83%	?	i	i	-8%
SMILES	aSyn rescue	TDP-43 yeast inh	Mito fusion act	FUS suppressor	Abeta rescue	ERG-DNA inh
COC(=O)c1scc(-c2ccc(C)cc2)c1S(=O)(=O)N1CCN(c2ccc(F)cc2)CC1	.	?	.	i	i	0%
CCCn1nc(C(=O)Nc2nc(-c3ccccn3)cs2)c2ccccc2c1=O	-6%[1.84 µM]	?	5%	i	10µM*	3%
Cc1ccc(Cl)cc1Nc1nc(-c2sc(NC(=O)c3ccco3)nc2C)cs1	-3%	-1%	-1%	?	i	6%
CCCCCn1c(=N)n(CC(O)COc2cccc(C)c2)c2ccccc21 (centres undefined)	.	25%	.	i	i	4%
CC(O)CNc1nc2sc3c(c2c(=O)n1CCc1ccccc1)CCCCC3 (centres undefined)	-45%	-9%[0.397 µM]	20µM*	?	i	-12%
O=C(NC1CC(=O)N(c2ccc(Cl)cc2)C1)c1ccc(S(=O)(=O)N2CCCC2)cc1 (centres undefined)	.	-3%	.	i	i	-2%
COC(=O)NNC(=O)c1ccc(C)c(Br)c1	2%	20µM*	-28%	.	?	2%
N/C(=N\OC(=O)Cc1ccc(-c2ccccc2)cc1)c1ccccn1	-1%	13µM*	18%	i	i	-11%
COC(=O)c1ccc(NC(=O)N2CCN(c3nnc(C)c4c(C)n(-c5ccccc5)nc34)CC2)cc1	.	1%	.	i	i	1%
COc1ccc(C(O)c2nc(-c3ccncc3)cs2)cc1 (centres undefined)	7%	?	.	i	i	.
COc1ccc(-c2cnc(C)o2)cc1S(=O)(=O)Nc1ccc(OC(F)(F)F)cc1	.	22µM*	.	i	i	3%
Cc1ccc(NC(=O)CSCC(=O)N(C)CCOc2ccc(Cl)cc2)cc1	9%	?	?	i	i	0%
CCCNC(=O)OCc1cccnc1Sc1ccc(C)cc1	8%	20µM*	-4%	i	i	-6%
COc1ccc(NC(=O)CSc2nnc(-c3nonc3NC(C)=O)n2-c2ccccc2)cc1	.	9%[9.22 µM]	.	i	i	-2%
S=c1[nH]nc(-c2cc3ccccc3o2)n1Cc1ccccc1	-13%	-14%	14µM*	i	i	5%
CCOC(=O)c1cccc(Nc2nc(-c3cccnc3)nc3ccccc23)c1	14%	18µM*	5%	i	i	1%
Cc1ccc(CNC(=O)CSc2c3c(nc4cc(Cl)ccc24)CCCC3)o1	-13%	16µM*	-1%	?	i	14%
